Experimental findings from PubChem BioAssay (NCATS) are described below.

Records with an inconclusive call do not appear. Unmarked numbers belong to inactive results. Activity calls are given as the source filed them. Calls follow the shape of the dose curve; as a rule, active = well fitted cell-killing curve with a large enough effect; inconclusive = small, poorly fitted or top-dose-only effect, or effect the other way; inactive = no such curve, though single readings can be large or run the other way.

A short description of experiment [1]: Quantitative High-Throughput drug screen in 47 multiple myeloma cell lines against the NCATS MIPE library collection: OPM1_PLB cell viability assay (AID 1918989). Also: nearly all actives have a fitted effect of over 40% in size. Also: potency is read from the fitted curve at half-maximal effect. The essentials: (§1)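 ATP-based CellTiter-Glo luminescence after 48 h drug exposure (37 °C, 5% CO2) of 500 myeloma cells per well. DMSO-only wells set 100% viability, media-only wells 0%; MIPE 4.0 library added by pin tool.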

Experiment [2] is described as follows: Quantitative High-Throughput drug screen in 47 multiple myeloma cell lines against the NCATS MIPE library collection: RPMI8226_ATCC cell viability assay (AID 1919871). Also: nearly all actives have a fitted effect of over 30% in size. Also: potency is read from the fitted curve at half-maximal effect. The essentials: as §1
The nature of experiment [3]: Quantitative High-Throughput drug screen in 47 multiple myeloma cell lines against the NCATS MIPE library collection: KMS11_JCRBsus cell viability assay (AID 1919873). Also: nearly all actives have a fitted effect of over 50% in size. A digest of the protocol:
as §1

The nature of experiment [4]: Quantitative High-Throughput drug screen in 47 multiple myeloma cell lines against the NCATS MIPE library collection: KMS28BM_JCRB cell viability assay (AID 1919874). Also: nearly all actives have a fitted effect of over 35% in size. Also: potency is read from the fitted curve at half-maximal effect. The essentials: as §1
The nature of experiment [5]: Quantitative High-Throughput drug screen in 47 multiple myeloma cell lines against the NCATS MIPE library collection: SKMM1_PLB cell viability assay (AID 1919863). Also: nearly all actives have a fitted effect of over 35% in size. Also: potency is read from the fitted curve at half-maximal effect. As to conditions: SKMM1 myeloma viability, CellTiter-Glo ATP, 48 h; viability: hits give low values. A digest of the protocol:
as §1

Experiment [6] in a line: Quantitative High-Throughput drug screen in 47 multiple myeloma cell lines against the NCATS MIPE library collection: U266_ATCC cell viability assay (AID 1919864). Also: nearly all actives have a fitted effect of over 35% in size. Also: potency is read from the fitted curve at half-maximal effect. The essentials: as §1
A short description of experiment [7]: Quantitative High-Throughput drug screen in 47 multiple myeloma cell lines against the NCATS MIPE library collection: UTMC2_PLB cell viability assay (AID 1919868). Also: nearly all actives have a fitted effect of over 55% in size. The following applies: CellTiter-Glo ATP luminescence, 48 h; viability (% of DMSO control): at 45.8 µM (top of the series). A digest of the protocol: as §1
A short description of experiment [8]: Quantitative High-Throughput drug screen in 47 multiple myeloma cell lines against the NCATS MIPE library collection: XG1_PLB cell viability assay (AID 1919866). Also: nearly all actives have a fitted effect of over 35% in size. Also: potency is read from the fitted curve at half-maximal effect. A digest of the protocol: as §1
Experiment [9] in a line: Quantitative High-Throughput drug screen in 47 multiple myeloma cell lines against the NCATS MIPE library collection: VP6_DJ cell viability assay (AID 1919867). Also: nearly all actives have a fitted effect of over 40% in size. Also: potency is read from the fitted curve at half-maximal effect. A digest of the protocol: as §1
Experiment [10] can be described thus: Quantitative High-Throughput drug screen in 47 multiple myeloma cell lines against the NCATS MIPE library collection: PE2_PLB cell viability assay (AID 1919869). Also: nearly all actives have a fitted effect of over 35% in size. Also: potency is read from the fitted curve at half-maximal effect. A digest of the protocol:
as §1

Experiment [11] is described as follows: Quantitative High-Throughput drug screen in 47 multiple myeloma cell lines against the NCATS MIPE library collection: PCM6_Riken cell viability assay (AID 1919870). Also: nearly all actives have a fitted effect of over 30% in size. Also: potency is read from the fitted curve at half-maximal effect. The essentials:
as §1

Experiment [12] is described as follows: Quantitative High-Throughput drug screen in 47 multiple myeloma cell lines against the NCATS MIPE library collection: OPM2_DSMZ cell viability assay (AID 1919872). Also: nearly all actives have a fitted effect of over 30% in size. A digest of the protocol:
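Viability readout: CellTiter-Glo luminescence following 5 min room-temperature incubation with reagent. Prior exposure: 48 h, 37C, humidified 5% CO2, 500 cells per well.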

A short description of experiment [13]: Quantitative High-Throughput drug screen in 47 multiple myeloma cell lines against the NCATS MIPE library collection: XG6_PLB cell viability assay (AID 1919865). Also: nearly all actives have a fitted effect of over 40% in size. Also: potency is read from the fitted curve at half-maximal effect. A digest of the protocol:
as §1

In the case of `Cc1cnc(NC(=O)C2=C(O)c3ccccc3S(=O)(=O)N2C)s1`, the Potency entry in experiment [1], in experiment [2], in [3] and in experiment [4] was “inactive” each time.
Take `CCOC(=O)N1CCC(=C2c3ccc(Cl)cc3CCc3cccnc32)CC1`: the results for the Potency in experiment [5], in experiment [6] and in experiment [4] were 20.9 µM (active), 33.2 µM (active) and 23.5 µM (active), respectively. The Potency entry in [7] was “inactive”.
Regarding `C[C@@H]1CN(Cc2ccc(F)cc2)[C@@H](C)CN1C(=O)c1cc2c(C(=O)C(=O)N(C)C)cn(C)c2cc1Cl`, the Potency in experiment [1] was 29.6 µM (active); in [8] it was 18.7 µM (active); in experiment [9], 14.8 µM (active); in experiment [10], 16.6 µM (active); in [11], 18.7 µM (active). Also, the Potency entry in experiment [12] is “inactive”.
Take `Cc1ccccc1C(C(=O)NC1CCCC1)N(C(=O)Cn1cnc2ccccc21)c1cccc(F)c1` (stereo not given): the Potency was 10.5 µM (active) in experiment [5]; 23.5 µM (active) in experiment [6]; 18.7 µM (active) in [8]; 2.35 µM (active) in experiment [9]; 3.72 µM (active) in experiment [2]. Further, the Potency result in [13], in [11] and in experiment [4] was “inactive” throughout.
On to `Cc1c(CCOc2ccc(C(=O)O)cc2)c2cc(Cl)ccc2n1C(c1ccccc1)c1ccccc1`, for which the viability in [5] is 110%. For the same molecule, in experiment [6], the Potency is 11.8 µM (active). For the same molecule, the Potency result in experiment [13], in experiment [8], in [10] and in experiment [3] was “inactive” each time.
Take `COc1cc(Nc2ncc3c(n2)-c2ccc(Cl)cc2C(c2c(F)cccc2OC)=NC3)ccc1C(=O)O`: the viability in experiment [5] is 78.9%. In addition, in experiment [6], the Potency entry was “inactive”.
In the case of `C[C@]12CC[C@H](O)CC1=CC[C@@H]1[C@H]2CC[C@]2(C)C(c3cccnc3)=CC[C@H]12`, the Potency is 1.82 µM (active) in experiment [5], 3.23 µM (active) in [13], 3.23 µM (active) in experiment [8] and 8.12 µM (active) in experiment [9]. The Potency result in [6], in experiment [10], in experiment [2], in experiment [12] and in [4] was “inactive” each time.
Turning to `CCc1cc(Nc2nccc(-c3c(-c4ccc(OC)c(C(=O)Nc5c(F)cccc5F)c4)nc4ccccn34)n2)c(OC)cc1N1CCC(N2CCN(S(C)(=O)=O)CC2)CC1`, the Potency in experiment [1] was 14.8 µM (active); in [8], 1.18 µM (active); in [9], 2.64 µM (active); in experiment [10] it was 5.26 µM (active); in experiment [2], 20.9 µM (active).
Consider `Cc1oncc1C(=O)Nc1ccc(C(F)(F)F)cc1`, for which the viability in [5] was 115%. Moreover, the Potency in experiment [13] is 4.69 µM (active); in experiment [8] it was 16.6 µM (active). Moreover, the Potency entry in [7], in experiment [10], in experiment [11] and in [12] was “inactive” each time.
As for `Cc1cccc(-c2nn(C(=S)Nc3ccccc3)cc2-c2ccnc3ccccc23)n1`, the Potency was 6.62 µM (active) in experiment [1], 9.35 µM (active) in [9] and 7.43 µM (active) in experiment [10]. The Potency entry in experiment [2] and in [4] was “inactive” each time.
For `OC[C@H](Cc1ccccc1)Nc1nc(Oc2ccc3c(c2)CCC3)nc2c1ncn2Cc1ccc(-c2ccccc2)cc1`, the Potency in [1] is 11.8 µM (active). Besides, the Potency result in experiment [9], in [11], in experiment [2], in experiment [12] and in [4] was “inactive” each time.
Consider `CCCC(CCC)C(=O)O`, for which the viability in experiment [5] is 126%. Also, the Potency in experiment [8] is 20.9 µM (active); in experiment [9] it was 18.7 µM (active). Besides, the Potency result in experiment [10], in experiment [2], in experiment [12], in experiment [3] and in experiment [4] was “inactive” throughout.
